PubChem BioAssay (NCATS)
Inconclusive results are not listed. Unmarked numbers belong to inactive results. Activity calls are given as the source filed them. Calls follow the shape of the dose curve; as a rule, active = well fitted inhibition curve with a large enough effect; inconclusive = small, poorly fitted or top-dose-only effect; inactive = no such curve, though single readings can be large or run the other way.
% is scaled to controls: 0 for no effect and ±100 for the full control effect; potency is read from the fitted curve at half-maximal effect.

What follows are molecules tested on Zika virus NS2B-NS3 protease (linked construct) (assay: Primary screen NINDS Rhodamine qHTS for Zika virus inhibitors (AID 1347160; also: nearly all actives have a fitted effect of over 55% in size)). Conditions: purified NS2B-NS3 protease, Rhodamine110 substrate fluorescence; series mostly up to 57.1 µM; activity change, negative = inhibition: at the top concentration.
Summary of the method: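 Kinetic fluorescence (Ex 480 nm, Em 540 nm) over 15 min with 1.5 microM Rhodamine110 peptide and 25 nM linked protease.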
For `C=C1CCC(OC(C)=O)C2(C)CC3(O)OC(=O)C(C)=C3CC12` (centres undefined), the “activity change, negative = inhibition” value was 16.8%. For `O=C(Nc1cccnn1)N1CCC(=Cc2cccc(Oc3ccc(C(F)(F)F)cn3)c2)CC1`, the “activity change, negative = inhibition” value was 20.6%. For `CC(C)(C)c1cc(CN2CCN(CC(O)c3ccc(Cl)cc3)CC2)cc(C(C)(C)C)c1O` (centres undefined), the “activity change, negative = inhibition” value was 72.2%. For `CO[C@@]12CC3[C@@H]([C@@H](O)[C@@H](OC(C)=O)C4[C@](C)(COC(C)=O)CCC[C@]34C)[C@@H](C)C1=CC(=O)O2` (some centres undefined), the “outcome” value was “inactive [at 33.1 µM]”. With `Cc1c(N2C(=O)c3ccc(C(=O)O)cc3C2=O)c(=O)n(-c2ccccc2)n1C` the “activity change, negative = inhibition” value was 40.5%. With `CC1CCC2(C(=O)OC3OC(COC4OC(CO)C(O)C(O)C4O)C(O)C(O)C3O)CCC3(C)C(=CCC4C5(C)CCC(O)C(C)(C(=O)O)C5CCC43C)C2C1(C)O` (centres undefined) the “activity change, negative = inhibition” value was -22.4% [at 15.1 µM]. `C[C@@H]1CCC2C(C)(C)[C@H](O)CC[C@]2(C)[C@@]12Cc1c(O)cc3c(c1O2)CN(CCO)C3=O` (some centres undefined) was tested, and the “activity change, negative = inhibition” value was -4.55% [at 33.1 µM]. For `CCOC(=O)N1CCC(NCCNC(=O)c2ccccc2C)CC1`, the “activity change, negative = inhibition” value was 20.7%. For `Cc1ncc([N+](=O)[O-])n1CC(O)CN1CCOCC1` (centres undefined), the “activity change, negative = inhibition” value was 8.37%. In the case of `COC(=O)[C@@]1(C)CC[C@]2(C(=O)O[C@@H]3O[C@H](CO)[C@@H](O)[C@H](O)[C@H]3O)CC[C@]3(C)C(=CCC4[C@@]5(C)CC[C@H](O[C@@H]6O[C@H](C(=O)O)[C@@H](O)[C@H](O)[C@H]6O)C(C)(C)C5CC[C@]43C)[C@@H]2C1` (some centres undefined), the “activity change, negative = inhibition” value is reported as -1.58% [at 15.1 µM]. In the case of `COc1cc(C2OCC3C(c4ccc(OC5OC(CO)C(O)C(O)C5O)c(OC)c4)OCC23)ccc1O` (centres undefined), the “outcome” value is reported as “inactive [at 33.1 µM]”. `Cc1nn(C)c2c1C(c1ccc(C(F)(F)F)cc1)C(C#N)=C(N)O2` (centres undefined) was tested, and the “activity change, negative = inhibition” value was -2.36%. In the case of `CC1=C(C)C(=O)OC(C(C)C2C(O)CC3C4C5OC5C5(O)CC(OC6OC(CO)C(O)C(O)C6O)CC(O)C5(C)C4CCC32C)C1` (centres undefined), the “activity change, negative = inhibition” value is reported as 36.3% [at 15.1 µM]. In the case of `CCC(C)(O)C(O)C(=O)OCc1ccc(O[C@@H]2O[C@H](CO)[C@@H](O)[C@H](O)[C@H]2O)cc1` (some centres undefined), the “activity change, negative = inhibition” value is reported as 18.3% [at 33.1 µM]. `CC1(CO)CC[C@]2(C(=O)O[C@@H]3O[C@H](CO)[C@@H](O)[C@H](O)[C@H]3O)CC[C@]3(C)C(=CCC4[C@@]5(C)C[C@H](O)[C@H](O[C@@H]6OC[C@@H](O)[C@H](O)[C@H]6O)[C@@](C)(CO)C5CC[C@]43C)C2C1` (some centres undefined) was tested, and the “activity change, negative = inhibition” value was -4.29% [at 15.1 µM]. In the case of `CC1(C)OC(=O)C(OCC2CC2)=C1c1ccc(S(C)(=O)=O)cc1`, the “outcome” value is reported as “inactive”. `C=C(C)C(=O)O[C@H]1C[C@@](C)(OC(C)=O)[C@@]2(O)CC[C@@](C)(O)[C@H](OC(C)=O)[C@@]23OC(=O)C(COC)=C13` was tested, and the “activity change, negative = inhibition” value was -7.38% [at 33.1 µM]. For `CC[C@H]1OC(=O)C[C@@H](O)[C@H](C)[C@@H](O[C@@H]2O[C@H](C)[C@@H](O)[C@H](N(C)C)[C@H]2O)[C@@H](CCN2C[C@H](C)C[C@H](C)C2)C[C@@H](C)C(=O)/C=C/C(C)=C/[C@@H]1CO[C@@H]1O[C@H](C)[C@@H](O)[C@@H](OC)[C@H]1OC`, the “activity change, negative = inhibition” value was 19.3%. In the case of `CC12CCC3c4ccc(O)cc4CCC3C1CCC2OC1OC(C(=O)O)C(O)C(O)C1O` (centres undefined), the “activity change, negative = inhibition” value is reported as 12.5%. With `C/C=C/C=C/C=C/C(=O)O[C@@H]1[C@@H](OC)C2=C(C(=O)N(C(C)C(=O)O)C2)[C@@]2(C)CCCC(C)(C)[C@H]12` (some centres undefined) the Potency was 11.2 µM (active). `C[C@@H]1O[C@@H](O[C@@H]2[C@@H](O)[C@@H](O)[C@H](O[C@@H]3[C@@H](O)[C@@H](O[C@]4(CO)O[C@H](CO)[C@@H](O)[C@@H]4OC(=O)/C=C/c4ccc(O)cc4)O[C@H](CO)[C@H]3OC(=O)/C=C/c3ccc(O)cc3)O[C@H]2C)[C@H](O)[C@H](O)[C@H]1O` was tested, and the “activity change, negative = inhibition” value was 32.4% [at 15.1 µM]. In the case of `O=c1ccn([C@@H]2O[C@H](CO)[C@@H](O)[C@H]2O)c(=O)[nH]1`, the “outcome” value is reported as “inactive”. `CC(=O)OC1C(O)CC(O[C@@H]2O[C@H](CO)[C@@H](O)[C@H](O)[C@H]2O)C2CCC3C(=O)OC(c4ccoc4)CC3(C)C21` (some centres undefined) was tested, and the “activity change, negative = inhibition” value was 8.5% [at 33.1 µM]. With `Cn1c(=O)cc(N2CCCC(N)C2)n(Cc2ccccc2C#N)c1=O` (centres undefined) the “activity change, negative = inhibition” value was 37.6%. With `Oc1ccc([C@H]2COc3cc(O)ccc3C2)cc1` the “activity change, negative = inhibition” value was 6.33%. With `CC(=O)[C@@H]1CC[C@]2(C(=O)O)CC[C@]3(C)C(CCC4[C@@]5(C)CC[C@H](O)C(C)(C)C5CC[C@]43C)C12` (some centres undefined) the “activity change, negative = inhibition” value was -18.7% [at 33.1 µM]. In the case of `CC/C=C\C[C@H]1C(=O)C=C[C@@H]1CCCCCCCC(=O)O`, the “activity change, negative = inhibition” value is reported as -19.1%. In the case of `CC1=CCC2C(C)(CO)CCCC2(CO)C1CO` (centres undefined), the Potency is reported as 15.8 µM (active). With `Cc1cn2c(N)c(Cl)cc(C(=O)NCC3CCN(CC(C)C)CC3)c2n1` the “activity change, negative = inhibition” value was -0.447%. With `COc1cc(C2Oc3c(O)cc(CCCO)cc3C2CO)ccc1O[C@H]1O[C@H](C)[C@@H](O)[C@H](O)[C@@H]1O` (some centres undefined) the “activity change, negative = inhibition” value was -7.4% [at 33.1 µM]. For `C[C@H]1C[C@H]2[C@@H]3CCC4=CC(=O)C=C[C@]4(C)[C@@]3(F)[C@@H](O)C[C@]2(C)[C@@]1(O)C(=O)COP(=O)(O)O`, the “activity change, negative = inhibition” value was -2.08%. With `CC1=C2C(=O)C=C(CO)[C@@H]2[C@H]2OC(=O)[C@H](C)[C@@H]2[C@@H](O)C1` the “activity change, negative = inhibition” value was -21.2%. In the case of `COc1ccccc1CC(C(=O)O)N(C)C(=O)c1ccccc1` (centres undefined), the “outcome” value is reported as “inactive [at 33.1 µM]”. `O=c1ccn(C2OC(CO)C(O)C2O)c(=O)[nH]1` (centres undefined) was tested, and the “activity change, negative = inhibition” value was 8.85%. In the case of `CC(=O)O[C@H]1[C@H](Oc2ccccc2COC(=O)C2(O)C=CCCC2=O)O[C@H](CO)[C@@H](O)[C@@H]1O` (some centres undefined), the “activity change, negative = inhibition” value is reported as -8.43% [at 33.1 µM]. In the case of `COc1ccc2c(c1)OC[C@]1(O)c3cc4c(cc3O[C@H]21)OCO4`, the “activity change, negative = inhibition” value is reported as -0.46% [at 33.1 µM]. With `C=C1C(O[C@@H]2O[C@H](CO)[C@@H](O)[C@H](O)[C@@H]2O)CC2C(C)(C)C(O)CCC2(C)C1CC/C(C)=C\CO` (some centres undefined) the “activity change, negative = inhibition” value was 10.4% [at 33.1 µM]. `COCCCNCC1COc2ccccc2O1` (centres undefined) was tested, and the “activity change, negative = inhibition” value was 24.6%. `CCNC(=O)[C@H]1O[C@H](n2cnc3c(NCC(c4ccccc4)c4ccccc4)nc(C(=O)NCCNC(=O)NC4CCN(c5ccccn5)CC4)nc32)[C@H](O)[C@@H]1O` was tested, and the “activity change, negative = inhibition” value was 37.3%.
